Laboratory results reported in PubChem BioAssay (NCI).
“And” between values parts separate entries of the source, which are not always exact repeats. Equal entries are not always repeated. Compounds without any hit were thinned out: in the full panel of roughly 79,000, 15% have a hit. A number with no mark means an inactive call. The source made the active and inactive calls. No stated cut-off is given here; in the data, active means growth inhibition above about 70%; inactive means the rest.

Tests used:
[1] = NCI Yeast Anticancer Drug Screen. Data for the rad50 strain (AID 155);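 further: 0% = growth of vehicle-only cultures of the same strain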; conditions: S. cerevisiae rad50 strain growth inhibition, stronger effect = higher value
Method in brief: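 Vehicle-treated cultures provide the reference for the growth inhibition reported for compound-exposed, repair-deficient yeast.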

[2] = NCI Yeast Anticancer Drug Screen. Data for the mec2-1 strain (AID 157); conditions: S. cerevisiae mec2-1 strain, stronger effect = higher value
Method in brief: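 Vehicle-treated cultures served as reference for growth inhibition of compound-exposed mec2-1 yeast.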

[3] = NCI Yeast Anticancer Drug Screen. Data for the sgs1 mgt1 strain (AID 161);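 further: 0% = growth of cultures given vehicle only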; conditions: S. cerevisiae sgs1 mgt1 strain, stronger effect = higher value
Method in brief: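 Test agents were incubated with a DNA-repair-mutant yeast strain. Growth was then read and compared against vehicle-treated controls.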

[4] = NCI Yeast Anticancer Drug Screen. Data for the cln2 rad14 strain (AID 165);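 further: 0% = growth equal to vehicle treated cultures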; conditions: S. cerevisiae cln2 rad14 strain, stronger effect = higher value
Method in brief: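 Each compound was tested on cln2 rad14 yeast. Inhibition of growth was calculated against vehicle-exposed controls.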

[5] = NCI Yeast Anticancer Drug Screen. Data for the bub3 strain (AID 167); conditions: S. cerevisiae bub3 mutant strain, stronger effect = higher value
Method in brief: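 Mutant yeast screening strain plus compound; vehicle-treated cultures serve as the 0% inhibition reference.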

[6] = NCI Yeast Anticancer Drug Screen. Data for the mlh1 rad18 strain (AID 175); conditions: S. cerevisiae mlh1 rad18 strain growth inhibition, stronger effect = higher value
Method in brief: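 Vehicle-treated cultures served as the reference for growth inhibition in a yeast strain carrying DNA damage repair alterations exposed to each compound.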

[7] = at 5.0 µM (retest, dose inferred, filed as 0.5)
[8] = at 50.0 µM (retest, dose inferred, filed as 5.0)

SMILES | growth inhibition [1, 7] [%] | growth inhibition [1, 8] | growth inhibition ([1]; at 50.0 µM) | growth inhibition [2, 7] | growth inhibition [2, 8] | growth inhibition ([2]; at 50.0 µM) | growth inhibition [3, 7] | growth inhibition [3, 8] | growth inhibition ([3]; at 50.0 µM) | growth inhibition [4, 7] [%] | growth inhibition [4, 8] | growth inhibition ([4]; at 50.0 µM) | growth inhibition [5, 7] | growth inhibition [5, 8] | growth inhibition ([5]; at 50.0 µM) | growth inhibition [6, 7] | growth inhibition [6, 8] | growth inhibition ([6]; at 50.0 µM)
OCc1cc2c([nH]c3ccccc32)c(C(O)CO)n1 (stereo not given) | -2 | -6% | 92.9% (active) | 0% | -3% | 94.5% (active) | -2% | -3% | 94.5% (active) | 0 | -1% | 92.7% (active) | 2% | -2% | 93.3% (active) | 1% | -4% | -68.3%
CCCCCCCC/C=C\CCCCCCCC(=O)OCCCCC | -7 | 2% | 15.6% | -5% | 0% | 13.8% | -2% | 18% | 17.2% | -8 | -10% | 60.8% | – | – | – | 15% | 11% | 33.6%
CCOC(=O)c1ccc(N=Cc2cc(Cl)cc(Cl)c2O)cc1 | 67 | 99% (active) | 86.7% (active) | 72% (active) | 100% (active) | 88.5% (active) | 28% | 84% (active) | 91% (active) | 37 | 85% (active) | 78.9% (active) | – | – | – | 52% | 100% (active) | 84.5% (active)
Nc1ccc2nc(Nc3ccc(F)cc3)cnc2c1 | -11 | 63% | 63.5% | -9% | 27% | 15.4% | -18% | 36% | 56% | 17 | 49% | 28.9% | 7% | 73% (active) | 60% | 7% | 77% (active) | 65.2%
COc1cc(CCN=Cc2cc(Cl)cc(Cl)c2O)c([N+](=O)[O-])cc1OC | 60 | 74% (active) | 58.8% | 42% | 55% | 69.5% | 53% | 95% (active) | 62.4% | 35 | 57% | 43% | – | – | – | 64% | 91% (active) | 62.6%
CN(C)CCCNc1cc(O)c2c(c1O)C(=O)c1ccccc1C2=O | 22 | 98% (active) | 99.2% (active) | 18% | 94% (active) | 97.6% (active) | 26% | 96% (active) | 98.3% (active) | -16 | 94% (active) | 94.8% (active) | 13% | 97% (active) | 98.3% (active) | 16% | 98% (active) | 99% (active)
OCC1CCc2[nH]c3ccccc3c2C1 (stereo not given) | -159 | -160% | -7.95% | -53% | -59% | -6.55% | -67% | -68% | -4.2% | -56 | -76% | 30.9% | – | – | – | -128% | -123% | 3.5%
NC(Cc1ccnnc1)C(=O)O (stereo not given) | -10 | -5% | -8.6% | 10% | -7% | -36.4% | -7% | -10% | -36.2% | -7 | -11% | 29.1% | -13% | -9% | -22.9% | -16% | -17% | -14.9%
CC1=CC(=N/O)/C=CC/1=C(\C#N)c1ccccc1 | -14 | 99% (active) | 99.2% (active) | -11% | 99% (active) | 99.4% (active) | -6% | 99% (active) | 99.4% (active) | -47 | 99% (active) | 99.3% (active) | -17% | 99% (active) | 99.4% (active) | -20% | 100% (active) | 98.7% (active)
C=C(CN1CCOCC1)C(=O)c1ccccc1 | -23 | 66% | 74.5% (active) | 18% | 80% (active) | 90.2% (active) | 8% | 73% (active) | 85.5% (active) | – | – | – | 3% | 72% (active) | 91% (active) | -13% | 92% (active) | 95% (active)
O=Cc1cc(-c2ccccc2)n(-c2ccccc2)c1-c1ccccc1 | 18 | 18% | 64.3% | – | – | – | -6% | 16% | 63% | -6 | 27% | 0% | 0% | 9% | 35.9% | -1% | 16% | 47.3%
N#Cc1ccc(OC(=O)Nc2c(Cl)cccc2Cl)cc1 | 46 | 41% | 80.4% (active) | 36% | 42% | 82.2% (active) | 44% | 53% | 86.2% (active) | – | – | – | 31% | 70% (active) | 84.3% (active) | 47% | 50% | 83.5% (active)
Cc1ccc(NCCNCCO)c2c(=O)c3ccccc3sc12 | – | – | – | 9% | 100% (active) | 99.6% (active) | 9% | 100% (active) | 99.2% (active) | 8 | 99% (active) | 99.4% (active) | 11% | 99% (active) | 99.5% (active) | 25% | 99% (active) | 99.5% (active)
COC(=O)c1ccc(SCCC(=O)CCl)cc1 | 23 | 99% (active) | 99.3% (active) | 25% | 99% (active) | 99.2% (active) | 24% | 99% (active) | 99% (active) | – | – | – | 38% | 99% (active) | 99.4% (active) | 27% | 99% (active) | 99% (active)
Cc1c(Cl)cc2[nH]c(C(F)(F)F)nc2c1Cl | 3 | 66% | 63% | – | – | – | 3% | 79% (active) | 71.2% (active) | 10 | 71% (active) | 65.1% | 2% | 56% | 41.5% | 3% | 72% (active) | 70.5% (active)
O=C(CCl)Oc1ccc(Sc2ccc(OC(=O)CCl)cc2)cc1 | – | – | – | 12% | 98% (active) | 98.3% (active) | 10% | 97% (active) | 98.8% (active) | 13 | 94% (active) | 96.3% (active) | 1% | 99% (active) | 99.4% (active) | 7% | 99% (active) | 97.9% (active)
CC(=O)OCC(OC(C)=O)C(OC(C)=O)C(OC(C)=O)C(COC(C)=O)OC(C)=O (stereo not given) | – | – | -27.2% and -22.9% and -9.4% | – | – | – | – | – | 3.45% and 10.6% and -10.8% | – | – | -30.3% and -21.9% and -0.1% | – | – | 0.95% and -9.35% and 14.6% | – | – | -24.4% and 7.9% and 2.5%
CCCc1cc2c(cc1O)CC[C@@H]1[C@@H]2CC[C@]2(C)[C@@H](O)CC[C@@H]12 | -25 | 96% (active) | 86.5% (active) | -30% | 96% (active) | 85.8% (active) | -30% | 98% (active) | 84.5% (active) | – | – | – | -33% | 97% (active) | 87.6% (active) | -46% | 96% (active) | 80.7% (active)
CCCCCCCCCCCCSCCCN | – | – | – | -3% | 99% (active) | 99.5% (active) | -1% | 99% (active) | 99.2% (active) | -9 | 99% (active) | 99.5% (active) | -5% | 99% (active) | 99.5% (active) | -9% | 99% (active) | 99.5% (active)
COc1cccc(NC(=S)NC2CC(C)CC(C)(C)C2)c1 (stereo not given) | 24 | 94% (active) | 86.5% (active) | -11% | 85% (active) | 89.3% (active) | -1% | 94% (active) | 89.8% (active) | – | – | – | 8% | 93% (active) | 89.2% (active) | -7% | 93% (active) | 84.8% (active)
CC(C)(C)C(OC(=O)Nc1ccccc1)C(C)(C)C | -1 | 29% | -0.7% | -18% | -5% | -2.2% | 4% | 8% | -9.55% | – | – | – | -1% | 37% | 5.1% | 9% | 36% | 6.25%
CC/C(=C(/CC)c1ccc(O)cc1)c1ccc([O-])cc1.CC/C(=C(/CC)c1ccc(O)cc1)c1ccc([O-])cc1.O=C([CH-]C(=O)c1ccccc1)c1ccccc1.O=C([CH-]C(=O)c1ccccc1)c1ccccc1.[Ti+4] | 64 | 95% (active) | 88.8% (active) | – | – | – | 74% (active) | 98% (active) | 92.8% (active) | 56 | 96% (active) | 91.5% (active) | 78% (active) | 98% (active) | 90.2% (active) | 80% (active) | 93% (active) | 89% (active)
O=C(C1=Cc2ccccc2OC1)N1CCN(c2cccc(Cl)c2)CC1 | – | – | – | -6% | 98% (active) | 35.9% | 1% | 97% (active) | 72.2% (active) | -6 | 97% (active) | 57.8% | 10% | 97% (active) | 89.5% (active) | -12% | 97% (active) | 71.2% (active)
